The entries come from a sample that favours hits as a whole.
12-LOX inh – inhibitors of human 12S-lipoxygenase ALOX12; P18054; purified 12hLO, xylenol orange hydroperoxide absorbance; Potency, µM (titrated, usually from 108 µM), without a hit: top-dose activity change, negative = inhibition, usual class: inhibitors; 580,000 compounds, 1.1% hits; AID 1671190; also: potency is read from the fitted curve at half-maximal effect
Target sequence (P18054 whole entry, looked up): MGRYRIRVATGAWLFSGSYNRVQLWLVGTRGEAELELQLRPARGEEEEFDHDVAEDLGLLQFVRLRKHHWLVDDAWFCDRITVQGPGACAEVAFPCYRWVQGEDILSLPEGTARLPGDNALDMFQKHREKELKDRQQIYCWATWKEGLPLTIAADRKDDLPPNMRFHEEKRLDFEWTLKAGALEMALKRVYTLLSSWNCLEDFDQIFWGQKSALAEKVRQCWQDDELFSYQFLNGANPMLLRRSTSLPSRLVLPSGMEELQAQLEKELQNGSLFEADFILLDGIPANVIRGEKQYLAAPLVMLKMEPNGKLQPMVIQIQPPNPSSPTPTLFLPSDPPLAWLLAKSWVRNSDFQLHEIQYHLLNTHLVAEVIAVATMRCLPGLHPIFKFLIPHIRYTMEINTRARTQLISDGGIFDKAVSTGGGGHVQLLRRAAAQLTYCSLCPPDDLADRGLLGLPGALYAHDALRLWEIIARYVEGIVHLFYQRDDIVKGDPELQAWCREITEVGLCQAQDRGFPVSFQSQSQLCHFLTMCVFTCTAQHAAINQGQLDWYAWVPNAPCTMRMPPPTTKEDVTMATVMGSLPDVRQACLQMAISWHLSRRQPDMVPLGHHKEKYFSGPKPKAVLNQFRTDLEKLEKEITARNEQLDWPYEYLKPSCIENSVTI
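Hydroperoxide product was detected by ferrous iron/xylenol orange as the 573 to 405 nm absorbance ratio. Arachidonic acid at 40 uM (final) was turned over for 30 min at room temperature by 150 nM human 12hLO, pH 7.0 Hepes buffer, after 15 min compound preincubation.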
HT1080NT lethal – kills 2HG-producing HT-1080-NT fibrosarcoma cells; 360,000 compounds, 1.6% hits; Potency, µM (series often up to 46.1 µM), for the others: at the highest dose activity, negative = less viability, hits mostly cytotoxic; AID 686970; HT-1080-NT fibrosarcoma viability, CellTiter-Glo ATP luminescence, 48 h;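 also: NT is the 2HG producing partner of a matched IDH1 knockdown line; potency is read from the fitted curve at half-maximal effect; 0% = DMSO-treated cells and -100% = media-only wells without cells; nearly all actives have a fitted effect of over 55% in size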
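Viability of the 2HG-overproducing fibrosarcoma line after 48 hours of compound exposure at 37 degrees C was determined by luminescence with CellTiter-Glo, and concentration-effect curves were then fitted and categorized.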
DT40 TDP1 no CPT – qHTS for Inhibitors of human tyrosyl-DNA phosphodiesterase 1 (TDP1): qHTS in cells in absence of CPT. DT40 Tdp1-/- hTDP1 cells, no CPT, ATP luminescence, 48 h. Potency, µM (top dose mostly 46.2 µM), inactives show at the top dose activity change, negative = growth inhibition, actives largely listed as inhibitors. 420,000 compounds, 15% hits; also: potency is read from the fitted curve at half-maximal effect; nearly all actives have a fitted effect of over 55% in size
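Readout: luminescence from CellTiter-Glo after 30 min in the dark at RT. Cells: DT40 Tdp1-/- with stable hTDP1, 400/well. Exposure: compounds alone, ≥48 hr, 37 °C.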
IL1B secr inh – blocks inflammasome-driven IL-1 beta release; THP-1 LPS/ATP IL-1B secretion, AlphaLISA, 16 h; hits give low values; activity change, % at 57.5 µM; 360,000 compounds, 4.7% hits; in the data active = activity change below about -50%; inconclusive = mostly about -30% to -49%
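THP-1 cells pretreated 1 hr with compounds (up to 57.5 uM final), then stimulated with LPS (250 ng/mL final) plus ATP (1.25 mM final); secreted IL-1B measured by AlphaLISA after 16 hr, decreased signal indicating inhibition.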
TDP1 cell CPT – growth inhibition of DT40 Tdp1-/-;hTDP1 cells with camptothecin (screen for TDP1 inhibitors); chicken DT40 Tdp1-/-;hTDP1 cells + 20 nM CPT, ATP luminescence, 48 h; Potency, µM (highest dose often 46.2 µM), without a hit: at the highest dose activity change, negative = growth inhibition, usual class: inhibitors; 420,000 compounds, 12% hits; also: potency is read from the fitted curve at half-maximal effect; nearly all actives have a fitted effect of over 55% in size
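Cell growth measured by CellTiter-Glo luminescence after a minimum 48 h, 37 C compound exposure with 20 nM CPT in Tdp1-knockout DT40 cells stably expressing hTDP1, seeded 400/well; qHTS titration format.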
HT1080 IDH1KD tx – kills HT-1080 cells with IDH1 knockdown; AID 686971; Potency, µM (doses to about 46.1 µM), for inactives: top-dose activity, negative = toxicity, actives largely listed as cytotoxic; 360,000 compounds, 2% hits; HT-1080 IDH1 knockdown viability, ATP luminescence, 48 h;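 also: potency is read from the fitted curve at half-maximal effect; 0% = DMSO wells and -100% = cell-free medium wells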
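Using the IDH1-knockdown HT-1080 line run in the same batch and compound series as the NT line, viability after 48 h at 37 °C was determined by CellTiter-Glo luminescence and expressed as % activity.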
Numbers without * were called inactive; ? = inconclusive; / = no result given; [ ] = dose if it differs, or a comment. Unless noted, calls follow the shape of the dose curve; as a rule, active = well fitted curve in the direction sought with a large enough effect; inconclusive = small, poorly fitted or top-dose-only effect, or another doubt; inactive = no such curve, though single readings can be large; an effect the other way counts as inactive or inconclusive. Unless noted, % is scaled to controls: 0 for no effect and ±100 for the full control effect.

SMILES	12-LOX inh	HT1080NT lethal	DT40 TDP1 no CPT	IL1B secr inh	TDP1 cell CPT	HT1080 IDH1KD tx
CCOc1ccccc1N(CC)C(=O)c1nn(C)c2c1CSc1ccccc1-2	-1%	-1%	?	0	26µM*	-10%
COc1cc(-c2nc(-c3ccccc3)c(-c3cccs3)[nH]2)cc(OC)c1OC	-16%	0%	23µM*	?	16µM*	?
CC(C)(C)c1cccc(C2(O)C(=O)c3ccccc3C2=O)c1O	74%	-20%	9.2µM*	-25	?	?
Cc1ccc(C)c(CN2C(=O)c3ccccc3S(=O)(=O)c3ccc(C(=O)N4CCN(C)CC4)cc32)c1	-3%	-2%	-29%	0	0%	2%
CCN(c1ccccc1)S(=O)(=O)c1ccc(Oc2ccc(-n3ccnc3)cc2)nc1	30%	?	8.2µM*	?	5.2µM*	?
CCOC(=O)c1c(NC(=O)c2ccc(S(=O)(=O)N3CCOCC3)cc2)sc2c1CC(C)(C)NC2(C)C	7%	-2%	?	8	?	0%
CCOc1ccccc1NC(=O)c1c(NC(=O)COc2ccccc2)sc2c1CCCCC2	0%	/	2.1µM*	/	2.1µM*	/
CCc1noc(-c2cccn3c(CNC(=O)C4CCCCC4)nnc23)n1	45%	/	/	/	/	/
COc1ccc(C2(C)NC(=O)N(CC(=O)Nc3ccc4ccccc4c3)C2=O)cc1OC (stereo unspecified)	?	?	?	-55*	-8%	-16%
CCOc1ccccc1C1NC(=O)NC(C)=C1C(=O)OCc1ccccc1 (stereo unspecified)	14%	-2%	?	-7	-16%	-6%
Cc1nc(COc2ccc(C(=O)NCc3ccccc3CN3CCCCC3)cc2)cs1	177%	-1%	23µM*	0	?	1%
COc1ccc2[nH]c3c(c2c1)CCNC3C1CC=C(C)CC1 (stereo unspecified)	?	?	6.5µM*	-26	9.2µM*	?
Cc1cccc(NC(=O)CCc2ccc(C)o2)c1	?	15%	?	-12	?	14%
O=C(Nc1nnc(-c2cccs2)s1)C1CC1	1%	-13%	-1%	14	18%	3%
CCCCSc1nnc(NC(=O)c2cc(=O)c3ccccc3o2)s1	0%	/	/	/	/	/
CCOC(=O)CN=C1CC(C)(C)CC2=C1Sc1ncnc(N(C)C)c1N2	?	6%	23µM*	28	13µM*	?
CC(C)NS(=O)(=O)c1cccc2nsnc12	0%	13%	-24%	-8	-2%	2%
CN([C@@H](C(=O)OC(C)(C)C)c1ccccc1)S(=O)(=O)c1cccc(S(=O)(=O)N(C)[C@@H](C(=O)OC(C)(C)C)c2ccccc2)c1	0%	5%	?	17	13µM*	13%
Cc1ccc2nc(C)cc(C(=O)OC(C)C(=O)NC3CCCC3)c2c1 (stereo unspecified)	-10%	/	/	/	/	/
CCOC(=O)c1cc(CC)sc1NC(=O)CSc1nc2ccccc2c(=O)n1Cc1ccco1	-9%	9%	?	17	?	16%
CSc1cccc(NC(=O)CN(c2cccc(C)c2)S(C)(=O)=O)c1	0%	-3%	?	-16	18µM*	-2%
O=C(N/N=C/C=C/c1ccco1)c1cnccn1	352%	10%	-20%	-5	-9%	4%
Cn1c(=O)c2c(nc(NCCCN3CCOCC3)n2Cc2ccccc2Cl)n(C)c1=O	20%	/	/	/	/	/
Cc1ccc(NC(=O)Cn2nnc(C(=O)NCc3cccs3)c2N)cc1	0%	?	-22%	35	6%	?
Cc1ccc(C2c3[nH]c4ccccc4c3CCN2C(=O)CSCc2ccc(F)cc2)cc1 (stereo unspecified)	-1%	/	23µM*	/	?	/
SMILES	12-LOX inh	HT1080NT lethal	DT40 TDP1 no CPT	IL1B secr inh	TDP1 cell CPT	HT1080 IDH1KD tx
COC(=O)C1C(=O)C2=C(CC1C)NC(C)=C(C(=O)OC(C)C)C2c1ccc(C)o1 (stereo unspecified)	22%	0%	-1%	6	-10%	0%
CN1CCN(C(=O)c2ccccc2Nc2ccc(SC(F)F)cc2)CC1	?	0%	16µM*	-18	?	3%
Nc1c(Cl)ncnc1N/N=C/c1cccnc1	?	-2%	2%	/	5%	0%
COc1ccc(CNC(=O)C2Cc3c(-c4cccc(C(C)=O)c4)ccnc3O2)cc1OC (stereo unspecified)	?	-28%	?	51	?	?
Cc1cc(NC(=O)CSc2nc3c(C)ccc(C)c3cc2C#N)no1	-10%	-4%	-19%	12	?	-7%
Cc1c(C(=O)N2CCC3(CC2)CC(=O)c2ccccc2O3)cccc1[N+](=O)[O-]	-37%	0%	23µM*	33	18µM*	0%
CCOC(=O)c1c(-c2ccccc2)csc1NC(=O)c1ccc(S(=O)(=O)N2CCOCC2)cc1	7%	-2%	10µM*	0	5.8µM*	-6%
COc1ccc2c(-c3ccc(SC)cc3)c(-c3ccc(S(C)(=O)=O)cc3)sc2c1	-5%	3%	?	0	?	6%
O=c1n(-c2ccc(C(F)(F)F)cc2)nc2n1CCN(Cc1ccc(F)cc1)C2	17%	/	/	/	/	/
CCOC(=O)c1cccc(Nc2nc3ccccc3nc2NS(=O)(=O)c2cc(C)ccc2C)c1	-26%	/	/	/	/	/
Cc1cc2cc(CNC(=O)Cc3ccc([N+](=O)[O-])cc3)ccc2n1C	-21%	4%	-14%	12	-7%	15%
O=C(NCc1cccc(F)c1)c1nc2c(o1)CCN(Cc1cccc(F)c1F)CC2	-12%[176 µM]	/	/	/	/	/
CC1(C)C(=O)NCCN1C(=O)CSc1nccc(-c2ccc(Br)cc2)n1	-4%	?	16µM*	-1	?	?

Screening data as filed in PubChem BioAssay.
